Reference: PubChem BioAssay (NCATS)
Inconclusive results are not listed. Entries that show only a call come without a potency. A number with no mark means an inactive call. Calls of active or inactive are those of the source. Calls come from the whole dose curve; as a rule, active = well fitted cell-killing curve with a large enough effect; inconclusive = small, poorly fitted or top-dose-only effect, or effect the other way; inactive = flat fitted curve, though single readings scatter.

System: CAOV3
Assay: Primary qHTS to identify gynecologic anti-cancer compounds using libraries of approved drugs and bioactive compounds (AID 1345084); note: nearly all actives have a fitted effect of over 55% in size
Conditions: Gynecologic cancer cell panel viability, ATPlite luminescence, 48 h; series mostly up to 57.5 µM
From the text: National Center for Advancing Translational Sciences [NCATS] Assay Overview: Chemotherapeutic drug responses vary from cancer to cancer and from patient to patient. These variations could be caused by a number of factors including patient genomic background, tumor mutations, tumor heterogeneity, and aspects of drug treatment. Chemotherapeutic drug resistance is also a common issue and can lead to ineffective treatment and patient death. Here we have profiled the cell killing effects of thousands of compounds to characterize the responses in three gynecological cancers, identify cancer-selective compounds, and understand the diversity of responses to these compounds from pan-cancer suppressors to single cell line selective compounds. In this assay, we screened a 7,914 compound drug library that included approved drug and bioactive compounds in six ovarian, three cervical, and […] placental cancer cell lines using the ATPlite assay for cell viability. […] The cervical cancer cell lines included HeLa, Ca Ski, and C-33 A. The placental cancer cell lines included JEG-3. HEK 293T cells were used as the control cell line to determine the selectivity index. ATPlite is a luminescence based assay reliant on the conversion of a luciferase substrate to light in the presence of ATP. As a cytotoxic compound will suppress growth and decrease the number of cells, the concentration of ATP will decrease, and less light signal will be detected in the well.
Assay Protocol Summary: 1,000 cells in 4 uL of media were dispensed into white, solid bottom 1536-well plates using a Multidrop Combi (Thermo Scientific). The Assay plates were incubated for 16 hours at 37 C with 5% CO2 in assay plates, followed by the addition of 23 nL of DMSO or drug dissolved in DMSO. Each compound was assayed in five concentrations (0.092, 0.46, 2.3, 11.5, and 57.5 uM), using the automated Wako 1536 Pin Tool workstation and incubated at 37 C with 5% CO2 48 hours. 4 uL of ATPlite, the ATP monitoring reagent, was then added to the each well of the assay plates using the Multidrop Combi reagent dispenser followed by incubation for 15 minutes at room temperature. The resulting luminescence was measured using the ViewLux plate reader.

Row | SMILES | Potency | activity change, negative = cytotoxicity
1 | Nc1ccc(O)cc1 | inactive | –
2 | O=[N+]([O-])c1nccn1CO[C@@H](CO)[C@H](O)CO | inactive | –
3 | Cc1cccc(OCC(O)CNC(C)(C)C)c1C (stereo not given) | inactive | –
4 | CC1c2ccccc2CN1NC(=O)c1ccc(Cl)c(S(N)(=O)=O)c1 (stereo not given) | inactive | –
5 | OCCc1ccccc1 | inactive | –
6 | CCc1cccc2c(CCO)c[nH]c12 | inactive | –
7 | COC(=O)CCCCC(CCSS/C(CCO)=C(\C)N(C=O)Cc1cnc(C)nc1N)SC(C)=O (stereo not given) | inactive | –
8 | Cc1cc(=O)oc2cc(O[C@@H]3SC[C@@H](O)[C@H](O)[C@H]3O)ccc12 | inactive | –
9 | O=C(Nc1ccc(S(=O)(=O)N2CCOCC2)cc1)c1cc(Cl)ccc1NS(=O)(=O)c1ccc(Cl)s1 | inactive | –
10 | CC(C)NCCCC1(C(N)=O)c2ccccc2-c2ccccc21 | inactive | –
11 | CC(C)(C)c1cc(C=O)cc(C(C)(C)C)c1O | inactive | –
12 | O=C1CC2(CCCC2)CC(=O)N1 | inactive | –
13 | CCOC(=O)c1ccc(OCCN2C[C@H](O)[C@@H](O)[C@H](O)[C@H]2CO)cc1 | inactive | –
14 | CC(C)(C)C(O)/C=C/c1ccc2c(c1)OCO2 (stereo not given) | inactive | –
15 | CCOC(=O)N1CCC(Nc2ccc(Cl)cc2N)CC1 | inactive | –
16 | Cc1ncc(CO)c(CO)c1O | inactive | –
17 | CC(=O)N1CCN(c2ccc(O)cc2)CC1 | inactive | –
18 | Cc1cccc(C)c1NC(=O)c1cc(S(N)(=O)=O)c(Cl)cc1O | inactive | –
19 | CCOC(=O)C(O)c1ccccc1 (stereo not given) | inactive | –
20 | C=C(C)C(=O)OCC(O)CO (stereo not given) | inactive | –

Row | SMILES | Potency | activity change, negative = cytotoxicity
21 | O=C(CS(=O)Cc1ccco1)NC/C=C\COc1cc(CN2CCCCC2)ccn1 (stereo not given) | inactive | –
22 | COc1ccc([C@@H]2Sc3ccccc3NC(=O)[C@@H]2O)cc1 | inactive | –
23 | CCCc1c2oc(C(=O)O)cc(=O)c2cc2c(=O)cc(C(=O)O)n(CC)c12 | inactive | –
24 | O=C(O)CCCC[C@@H]1SC[C@@H]2NC(=O)N[C@@H]21 | inactive | –
25 | COc1ccc2c(c1)CCCC2=O | inactive | –
26 | COc1c(C)c2c(c(O)c1C/C=C(\C)CCC(=O)OCCN1CCOCC1)C(=O)OC2 | inactive | –
27 | CCCC(=O)c1cc(O)c(O)cc1O | inactive | –
28 | O=C1NC(c2cccc([N+](=O)[O-])c2)=CCN1c1ccccc1O | inactive | –
29 | COC(=O)/C=C\C(=O)OC | inactive | –
30 | O=C(OCC(O)CO)c1ccccc1Nc1ccnc2c(C(F)(F)F)cccc12 (stereo not given) | inactive | –
31 | CC(C)(C)C(=O)OCOC(=O)C1N2C(=O)CC2S(=O)(=O)C1(C)C (stereo not given) | inactive | –
32 | CC(=O)O[C@@H]1C(=O)O[C@@H]2[C@H]1OC(=O)[C@@H]2OC(C)=O | inactive | –
33 | CCCCC(CC)CNC(=O)CC(C)OC(=O)CCC(=O)O (stereo not given) | inactive | –
34 | Nc1c[n+](N2CCOCC2)no1 | inactive | –
35 | Cc1cnc(NS(=O)(=O)c2ccc(N)cc2)nc1 | inactive | –
36 | Cc1c(N)cccc1C(F)(F)F | inactive | –
37 | C1=CC2C3C=CC(C3)C2C1 (stereo not given) | inactive | –
38 | CC(=O)O[C@@H]1CC2C3CCc4cc(OC(=O)c5ccccc5)ccc4C3CCC2(C)[C@H]1OC(C)=O (stereo not given in full) | inactive | –
39 | CCN1C(=O)c2ccccc2C1Nc1ccc(OCCN2CCCCC2)cc1 (stereo not given) | inactive | –
40 | NCC[C@H](O)C(=O)N[C@@H]1C[C@H](N)[C@@H](O[C@H]2O[C@H](CN)[C@@H](O)[C@H](O)[C@@H]2O)[C@H](O)[C@@H]1O[C@H]1O[C@H](CO)[C@@H](O)[C@H](N)[C@@H]1O | – | 10.2% [at 0.462 µM]
